Data on 6 molecules can be found in PubChem BioAssay (EPA / NIEHS).

Broadly, the AC50 is the concentration giving half of the maximal activity seen.

The structures appear in SMILES notation. The source made the active and inactive calls. How the source made its calls: active means hit-call score of the fitted dose curve at least 0.9, where 1 is the maximum; inactive means score below 0.9.

Test [1] is described as follows: ATG_CMV_CIS: Attagene CIS-FACTORIAL HepG2 Assay for human CMV (Internal Marker) (AID 2282928).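 Further: endpoint acts as a background internal control marker rather than a target.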 The conditions noted are these: HepG2 CMV promoter reporter, transcription factor profiling; actives raise or lower the signal. Summed up: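 24 h chemical treatment, HepG2 with transient multi-reporter transfection; RNA → oligo(dT) RT → PCR → 6-FAM extension → HpaI digest → CE fluorescence. Bidirectional fit, DMSO negative control.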

Test [2] can be described thus: ATG_ISRE_CIS: Attagene CIS-FACTORIAL HepG2 Assay for human Interferon Regulatory Factor 1 (IRF1) binding to an Interferon-Stimulated Response Element (ISRE) (AID 2282948). The conditions noted are these: HepG2 ISRE cis-reporter (Attagene), mRNA transcription readout; actives raise or lower the signal. Summed up: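 Multiplexed mRNA reporter readout in human liver HepG2 cells: cis-element-driven reporters transfected, compound added for 24 h, transcripts amplified, fluorescently labelled and sized by capillary electrophoresis; curve fitting bidirectional against DMSO.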

Test [3] can be described thus: ATG_M_32_CIS: Attagene CIS-FACTORIAL HepG2 Assay for M32 Transcription Factor (Internal Marker) (AID 2282949).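 Further: background control marker of the multiplexed CIS panel rather than a real target.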 The conditions noted are these: HepG2 Attagene cis-factorial M32 reporter, mRNA; actives raise or lower the signal. In outline:
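HepG2 human liver cells transiently transfected with cis-promoter-driven multiple reporter transcription units, dosed 24 h. Reporter mRNA quantified by RT-PCR, FAM-labelled primer extension, HpaI digest and capillary electrophoresis; bidirectional fit versus DMSO baseline.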

The target of test [4] is Hepatocyte nuclear factor 6 (Homo sapiens) (UniProt Q9UBC0). As to the kind of experiment: ATG_HNF6_CIS: Attagene CIS-FACTORIAL HepG2 Assay for human Hepatocyte Nuclear Factor 6 (HNF6) (AID 2282952). The conditions noted are these: HepG2 Attagene cis-factorial HNF6 reporter transcription; actives raise or lower the signal. In outline:
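Activity values derive from bidirectional fitting against DMSO of reporter mRNA levels, measured by capillary electrophoresis of labelled RT-PCR products from HepG2 cells exposed 24 h.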

Test [5] addresses Heat shock factor protein 1 (Homo sapiens) (UniProt Q00613). The test can be described thus: ATG_HSE_CIS: Attagene CIS-FACTORIAL HepG2 Assay for human Heat Shock Transcription Factor 1 (HSE) (AID 2282953). As to conditions: HepG2 HSE cis-reporter, Attagene RNA transcription; actives raise or lower the signal. Summed up: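 After a 24 h incubation with test chemical, transfected HepG2 cells were harvested for RNA; reporter transcripts were measured by RT-PCR and capillary electrophoresis. Values reflect gain or loss of signal relative to DMSO.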

The nature of test [6]: ATG_RORE_CIS: Attagene CIS-FACTORIAL HepG2 Assay for human RAR-related Orphan Receptor Element (RORE) (AID 2282959). As to conditions: HepG2 Attagene cis-factorial RORE reporter, mRNA; actives raise or lower the signal. In outline:
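Cells were HepG2 carrying transfected cis-regulated reporter constructs, dosed for 24 hours. Total RNA was reverse-transcribed and reporter cDNA amplified, fluorescently labeled and sized by capillary electrophoresis. Activity was fitted bidirectionally relative to DMSO.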

Test [7] in a line: ATG_TA_CIS: Attagene CIS-FACTORIAL HepG2 Assay for human TA Basal Promoter (AID 2282964). As to conditions: HepG2 Attagene CIS-factorial TA basal promoter reporter; actives raise or lower the signal. In outline: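 Multiplexed mRNA reporter assay, HepG2, 24 h. Reporter cDNA amplified, 6-FAM primer-extended, HpaI-cut, CE-sized; DMSO = negative control and baseline.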
The nature of test [8]: ATG_TCF_b_cat_CIS: Attagene CIS-FACTORIAL HepG2 Assay for human T-Cell-Factor with beta-catenin (TCF/b-cat) (AID 2282965). As to conditions: HepG2 TCF/beta-catenin cis-reporter transcription, actives raise or lower the signal. In outline:
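In this cis-format system, transfected HepG2 cells report endogenous transcription factor activity. Readout after 24 h exposure is reporter transcript abundance from RT-PCR and capillary electrophoresis, analysed for gain or loss of signal versus DMSO.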

Test [9] can be described thus: ATG_TAL_CIS: Attagene CIS-FACTORIAL HepG2 Assay for human TAL Basal Promoter (AID 2282966).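 Further: background control endpoint measuring basal TAL promoter reporter mRNA not a specific factor.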 The conditions noted are these: HepG2 Attagene cis-factorial TAL promoter reporter; actives raise or lower the signal. In outline:
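Transiently transfected HepG2 (cis-regulated reporter units), 24 h treatment, mRNA read by fluorescent CE after RT-PCR; bidirectional fit, DMSO baseline.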

Test [10] is described as follows: ATG_TGFb_CIS: Attagene CIS-FACTORIAL HepG2 Assay for human Transforming Growth Factor (TGF) (AID 2282967). The conditions noted are these: HepG2 Attagene CIS TGFb reporter, mRNA transcription; actives raise or lower the signal. In outline:
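Transcript-level reporter readout: HepG2 transfectants, 24 h exposure, RNA to cDNA, reporter-specific PCR, fluorescent primer extension, capillary sizing against ROX standards. Gain- or loss-of-signal relative to DMSO.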

Test [11] addresses X-box-binding protein 1 (Homo sapiens) (UniProt P17861). As to the kind of experiment: ATG_Xbp1_CIS: Attagene CIS-FACTORIAL HepG2 Assay for human X-box Binding Protein 1 (XBP1) (AID 2282972). The conditions noted are these: HepG2 XBP1 cis-element reporter, Attagene multiplex; actives raise or lower the signal. Summed up:
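Multiplexed cis-reporter readout in transfected HepG2 liver cells. Exposure lasted 24 hours. Activity in either direction was fitted against DMSO as negative control and baseline.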

In test [12] the target is Transcriptional activator Myb (Homo sapiens) (UniProt P10242). The test can be described thus: ATG_Myb_CIS: Attagene CIS-FACTORIAL HepG2 Assay for human Myeloblastosis (Myb) Proto-Oncogene Transcription Factor (AID 2282986). The conditions noted are these: HepG2 Attagene CIS-FACTORIAL Myb reporter transcription; actives raise or lower the signal. Summed up: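 Steps: transfect HepG2 with cis-regulated reporter units; dose with chemical for 24 h; isolate RNA, reverse-transcribe, PCR-amplify and FAM-label reporter sequences; digest with HpaI; resolve by capillary electrophoresis. Activity fitted in both directions relative to DMSO.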

For test [13], the target named is Nuclear respiratory factor 1 (Homo sapiens) (UniProt Q16656). As to the kind of experiment: ATG_NRF1_CIS: Attagene CIS-FACTORIAL HepG2 Assay for human Nuclear Respiratory Factor 1 (NRF1) Orphan Gene (AID 2282987). The conditions noted are these: HepG2 NRF1 cis-element reporter, Attagene multiplex; actives raise or lower the signal. In outline: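 Fluorescence intensity of labelled reporter cDNA fragments, resolved by capillary electrophoresis, served as readout for NRF1 cis-element activity. Transiently transfected HepG2 cells were dosed for 24 hours; activity in either direction was fitted against DMSO negative control.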

The target of test [14] is Myc proto-oncogene protein (Homo sapiens) (UniProt P01106). As to the kind of experiment: ATG_Myc_CIS: Attagene CIS-FACTORIAL HepG2 Assay for human Myelocytomatosis (Myc) Proto-Oncogene Transcription Factor (AID 2282990). As to conditions: HepG2, Attagene cis-reporter transcription factor activity; actives raise or lower the signal. In outline: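 DMSO-normalised, bidirectionally fitted reporter mRNA signal. HepG2 cells transfected with cis reporter constructs, treated 24 h; transcripts detected by RT-PCR, 6-FAM primer extension and CE.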

The nature of test [15]: ATG_NF_kB_CIS: Attagene CIS-FACTORIAL HepG2 Assay for human Nuclear Factor Kappa B (NF-kB) (AID 2282991). As to conditions: HepG2 Attagene cis-factorial NF-kB reporter mRNA; actives raise or lower the signal. Summed up: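 Endogenous transcription factor activity in HepG2 was captured via cis-regulated reporter constructs; after 24 h dosing, reporter mRNA was reverse-transcribed, amplified, fluorescently labelled and sized by capillary electrophoresis, with activity fitted bidirectionally relative to DMSO.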

The nature of test [16]: ATG_NRF2_ARE_CIS: Attagene CIS-FACTORIAL HepG2 Assay for human Nuclear Factor Erythroid 2 Related Factor 2 (NFR2) response to Antioxidant Response Elements (ARE) (AID 2282992). The conditions noted are these: HepG2 Attagene ARE/NRF2 reporter, transcription factor activity; actives raise or lower the signal. Summed up: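 Endogenous transcription factor activity in human liver HepG2 cells is tracked via a cis-element-driven reporter within a multiplexed set. mRNA induction is read by RT-PCR and capillary electrophoresis after 24 h, with DMSO as baseline.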

Test [17] in a line: ATG_Oct_MLP_CIS: Attagene CIS-FACTORIAL HepG2 Assay for human Octamer-Binding Transcription Factor (Oct) (AID 2282993). As to conditions: HepG2 Attagene cis-factorial Oct reporter, mRNA; actives raise or lower the signal. In outline:
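Cells of the HepG2 line express promoter-controlled reporter sequences whose mRNA levels, after 24 h treatment, are measured by RT-PCR and capillary electrophoresis. Increases and decreases are scored relative to DMSO.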

Test [18] has as its target Cellular tumor antigen p53 (Homo sapiens) (UniProt P04637). The test can be described thus: ATG_p53_CIS: Attagene CIS-FACTORIAL HepG2 Assay for human p53 Transcription Factor (AID 2282994). As to conditions: HepG2 p53 cis-element reporter, Attagene mRNA; actives raise or lower the signal. In outline: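 Steps: transfect HepG2 with multiplexed cis reporter constructs; dose chemicals 24 h; extract RNA, reverse-transcribe, PCR-amplify reporter sequences; FAM-label, HpaI-digest, resolve fragments by CE. Activity fitted both directions relative to DMSO.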

In test [19] the target is Signal transducer and activator of transcription 3 (Homo sapiens) (UniProt P40763). As to the kind of experiment: ATG_STAT3_CIS: Attagene CIS-FACTORIAL HepG2 Assay for human Signal Transducer and Activator of Transcription 3 (STAT3) (AID 2282963). As to conditions: HepG2, Attagene cis-factorial STAT3 reporter transcription; actives raise or lower the signal. In outline:
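HepG2, MRTU-transfected, 24 h dosing. RNA → RT → PCR → FAM label → HpaI → CE. Bidirectional fit vs DMSO.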

A short description of test [20]: ATG_VDRE_CIS: Attagene CIS-FACTORIAL HepG2 Assay for human Vitamin D Receptor Element (VDRE) (AID 2282968). As to conditions: HepG2 VDRE cis-reporter transcription, actives raise or lower the signal. Summed up: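 Steps: transfect HepG2 with multiple reporter transcription units; dose chemicals 24 h; isolate RNA; RT-PCR; label with 6-FAM primer extension; HpaI digest; capillary electrophoresis. Curves fitted both directions against DMSO.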

Signal transducer and activator of transcription 3 (Homo sapiens), sequence (P40763 whole entry, looked up): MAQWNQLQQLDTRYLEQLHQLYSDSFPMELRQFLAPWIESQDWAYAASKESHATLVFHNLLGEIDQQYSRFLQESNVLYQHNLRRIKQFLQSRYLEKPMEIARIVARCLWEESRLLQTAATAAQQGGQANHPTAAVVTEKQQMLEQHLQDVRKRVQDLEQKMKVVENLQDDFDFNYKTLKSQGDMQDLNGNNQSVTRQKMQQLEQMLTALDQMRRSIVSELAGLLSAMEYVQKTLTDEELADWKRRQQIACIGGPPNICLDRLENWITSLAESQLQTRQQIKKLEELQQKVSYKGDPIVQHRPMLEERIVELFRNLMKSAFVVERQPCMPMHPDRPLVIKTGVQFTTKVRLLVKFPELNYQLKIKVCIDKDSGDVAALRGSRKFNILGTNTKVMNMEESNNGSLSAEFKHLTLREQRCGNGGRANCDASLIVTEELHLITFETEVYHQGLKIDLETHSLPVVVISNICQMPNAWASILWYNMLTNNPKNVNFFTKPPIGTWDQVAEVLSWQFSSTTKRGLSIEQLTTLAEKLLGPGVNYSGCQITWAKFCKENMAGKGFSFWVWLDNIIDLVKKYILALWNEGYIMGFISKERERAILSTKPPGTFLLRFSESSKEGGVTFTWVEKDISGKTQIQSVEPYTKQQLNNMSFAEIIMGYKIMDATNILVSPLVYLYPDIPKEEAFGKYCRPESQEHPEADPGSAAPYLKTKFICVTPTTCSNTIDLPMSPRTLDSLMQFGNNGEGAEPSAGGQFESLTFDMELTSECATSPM
Hepatocyte nuclear factor 6 (Homo sapiens), sequence (Q9UBC0 whole entry, looked up): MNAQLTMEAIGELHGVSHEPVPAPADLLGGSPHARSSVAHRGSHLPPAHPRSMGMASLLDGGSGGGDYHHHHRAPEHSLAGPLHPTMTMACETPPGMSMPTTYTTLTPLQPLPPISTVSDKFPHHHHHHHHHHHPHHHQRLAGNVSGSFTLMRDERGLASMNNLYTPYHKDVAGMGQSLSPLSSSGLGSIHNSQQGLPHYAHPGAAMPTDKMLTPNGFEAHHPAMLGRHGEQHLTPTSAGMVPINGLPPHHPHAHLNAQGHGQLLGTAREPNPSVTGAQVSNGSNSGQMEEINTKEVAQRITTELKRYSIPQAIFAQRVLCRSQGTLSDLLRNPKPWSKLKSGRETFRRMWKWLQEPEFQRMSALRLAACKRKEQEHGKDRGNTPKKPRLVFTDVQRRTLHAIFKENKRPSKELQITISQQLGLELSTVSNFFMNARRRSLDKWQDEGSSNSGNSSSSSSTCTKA
X-box-binding protein 1 (Homo sapiens), sequence (P17861 whole entry, looked up): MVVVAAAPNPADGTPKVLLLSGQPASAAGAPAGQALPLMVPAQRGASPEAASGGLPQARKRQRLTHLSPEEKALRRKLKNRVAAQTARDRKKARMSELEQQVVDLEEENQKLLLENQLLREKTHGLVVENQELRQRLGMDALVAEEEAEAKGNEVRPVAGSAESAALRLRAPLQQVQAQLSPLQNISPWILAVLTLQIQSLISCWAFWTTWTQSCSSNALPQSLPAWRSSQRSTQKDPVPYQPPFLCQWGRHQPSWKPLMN
Transcriptional activator Myb (Homo sapiens), sequence (P10242 whole entry, looked up): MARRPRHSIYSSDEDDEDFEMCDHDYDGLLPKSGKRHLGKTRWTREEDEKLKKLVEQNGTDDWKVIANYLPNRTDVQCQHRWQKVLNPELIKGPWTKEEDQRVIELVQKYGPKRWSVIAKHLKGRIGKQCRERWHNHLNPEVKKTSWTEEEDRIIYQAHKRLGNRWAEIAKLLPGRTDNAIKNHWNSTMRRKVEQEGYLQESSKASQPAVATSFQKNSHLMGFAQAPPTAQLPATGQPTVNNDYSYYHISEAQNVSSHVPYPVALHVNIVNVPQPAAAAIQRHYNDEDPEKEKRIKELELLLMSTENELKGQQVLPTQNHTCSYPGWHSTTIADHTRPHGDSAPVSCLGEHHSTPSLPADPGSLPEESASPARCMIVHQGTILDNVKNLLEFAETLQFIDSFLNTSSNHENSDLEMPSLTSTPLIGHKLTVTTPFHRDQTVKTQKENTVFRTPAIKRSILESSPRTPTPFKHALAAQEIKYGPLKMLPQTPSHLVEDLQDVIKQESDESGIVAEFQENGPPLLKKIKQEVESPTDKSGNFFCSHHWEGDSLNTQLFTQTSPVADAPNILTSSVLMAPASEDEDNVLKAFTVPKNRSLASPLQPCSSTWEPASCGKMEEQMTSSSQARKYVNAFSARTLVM
Nuclear respiratory factor 1 (Homo sapiens), sequence (Q16656 whole entry, looked up, the tested form may be a part): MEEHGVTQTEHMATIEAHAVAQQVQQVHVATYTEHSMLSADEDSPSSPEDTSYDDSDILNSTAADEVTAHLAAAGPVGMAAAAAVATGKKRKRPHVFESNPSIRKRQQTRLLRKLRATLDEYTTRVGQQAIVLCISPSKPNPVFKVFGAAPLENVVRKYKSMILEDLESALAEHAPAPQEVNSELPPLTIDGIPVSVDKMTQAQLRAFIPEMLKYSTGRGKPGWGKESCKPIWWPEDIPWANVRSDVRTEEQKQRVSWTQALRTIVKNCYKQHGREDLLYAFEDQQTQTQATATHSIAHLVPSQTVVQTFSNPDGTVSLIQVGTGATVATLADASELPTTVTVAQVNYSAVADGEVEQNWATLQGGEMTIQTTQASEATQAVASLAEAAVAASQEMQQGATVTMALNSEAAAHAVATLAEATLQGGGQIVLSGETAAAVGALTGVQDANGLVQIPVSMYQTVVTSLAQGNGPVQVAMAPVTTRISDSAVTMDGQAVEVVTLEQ
Heat shock factor protein 1 (Homo sapiens), sequence (Q00613 whole entry, looked up): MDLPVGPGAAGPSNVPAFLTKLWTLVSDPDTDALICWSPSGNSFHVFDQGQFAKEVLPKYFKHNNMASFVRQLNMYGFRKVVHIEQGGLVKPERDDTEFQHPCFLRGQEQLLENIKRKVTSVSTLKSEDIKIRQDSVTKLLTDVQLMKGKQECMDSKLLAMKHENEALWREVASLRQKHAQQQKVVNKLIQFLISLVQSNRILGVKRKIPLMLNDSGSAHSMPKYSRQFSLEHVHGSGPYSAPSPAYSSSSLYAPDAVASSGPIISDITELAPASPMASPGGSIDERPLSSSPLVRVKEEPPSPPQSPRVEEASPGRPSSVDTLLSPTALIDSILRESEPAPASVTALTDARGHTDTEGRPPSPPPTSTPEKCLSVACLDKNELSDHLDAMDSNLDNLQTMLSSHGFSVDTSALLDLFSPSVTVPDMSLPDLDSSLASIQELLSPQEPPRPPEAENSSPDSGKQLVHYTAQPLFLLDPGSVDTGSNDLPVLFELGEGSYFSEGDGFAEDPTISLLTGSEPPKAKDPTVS
Cellular tumor antigen p53 (Homo sapiens), sequence (P04637 whole entry, looked up, the tested form may be a part): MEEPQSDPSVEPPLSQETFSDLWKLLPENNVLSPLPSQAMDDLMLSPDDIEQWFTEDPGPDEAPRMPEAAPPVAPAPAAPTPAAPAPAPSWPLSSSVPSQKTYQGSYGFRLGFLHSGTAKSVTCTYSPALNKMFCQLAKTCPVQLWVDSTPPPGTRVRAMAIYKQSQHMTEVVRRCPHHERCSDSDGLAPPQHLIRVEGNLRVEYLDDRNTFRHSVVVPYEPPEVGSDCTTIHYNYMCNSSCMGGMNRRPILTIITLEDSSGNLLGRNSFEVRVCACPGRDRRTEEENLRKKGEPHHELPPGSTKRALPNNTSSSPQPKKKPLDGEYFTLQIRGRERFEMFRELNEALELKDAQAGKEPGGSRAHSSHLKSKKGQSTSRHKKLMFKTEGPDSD
Myc proto-oncogene protein (Homo sapiens), sequence (P01106 whole entry, looked up): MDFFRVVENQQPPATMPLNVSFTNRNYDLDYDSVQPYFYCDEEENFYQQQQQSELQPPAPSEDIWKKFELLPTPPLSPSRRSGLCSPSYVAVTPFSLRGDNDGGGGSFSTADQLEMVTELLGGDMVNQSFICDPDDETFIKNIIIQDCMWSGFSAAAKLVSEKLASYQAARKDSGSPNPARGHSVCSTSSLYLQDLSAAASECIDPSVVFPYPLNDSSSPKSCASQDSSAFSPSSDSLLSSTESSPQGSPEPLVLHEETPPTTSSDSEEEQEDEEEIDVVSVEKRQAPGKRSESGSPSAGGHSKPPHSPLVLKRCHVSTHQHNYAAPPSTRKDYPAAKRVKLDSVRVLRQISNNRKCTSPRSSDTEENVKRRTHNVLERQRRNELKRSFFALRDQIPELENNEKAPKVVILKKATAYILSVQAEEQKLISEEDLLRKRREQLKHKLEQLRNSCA

Regarding `CCOC(=O)COc1ccc(Cl)cc1Cl`, the outcome in [1], in [2], in test [3], in test [4], in test [5] and in [6] was inactive. Further, the result in [7], in test [8], in test [9], in test [10], in test [11] and in test [12] was inactive. Further, the call in [13], in [14], in test [15], in test [16], in test [17] and in test [18] was inactive.
Take `Nc1c(Cl)c(Cl)c(Cl)c(Cl)c1Cl`: the results for the AC50 in [1] and in test [16] were 34.2 µM (active) and 38.1 µM (active), respectively. The call in test [3], in test [4], in test [5], in test [6], in test [19] and in [7] was inactive. Further, the outcome in test [8], in test [9], in [10], in test [20], in test [11] and in [12] was inactive. Also, the outcome in [13], in test [14] and in test [17] was inactive.
As to `N#CCNCC#N`, the call in test [1], in test [4], in test [5], in test [6], in [19] and in test [7] was inactive. In addition, the molecule was called inactive in [8], in test [9], in test [10], in [20], in [11] and in [12]. Further, the result in [13], in test [14], in test [15], in test [16], in test [17] and in [18] was inactive.
`Oc1ccc(Cl)cc1`: the molecule was called inactive in [1], in test [2], in [4], in test [5], in test [6] and in [19]. The result in test [7], in test [8], in test [9], in [10], in [20] and in [11] was inactive. Moreover, the molecule was called inactive in [12], in [13], in test [14], in test [15], in test [16] and in test [17]. The result in test [18] was inactive.
Take `COc1ncc(F)c2nc(S(=O)(=O)Nc3c(F)cccc3F)nn12`: the call in test [1], in test [2], in test [4], in [5], in test [6] and in test [19] was inactive. The molecule was classed as inactive in test [7], in [8], in test [9], in test [10], in test [11] and in test [12]. Moreover, the molecule was classed as inactive in [13], in [14], in [15], in test [16] and in [17].
As to `COCC(=O)N(c1c(C)cccc1C)N1CCOC1=O`, the result in [1], in test [2], in [3], in test [4], in test [5] and in test [6] was inactive. Further, the outcome in test [19], in [7], in test [8], in [9], in test [10] and in [11] was inactive. Further, the result in [12], in test [13], in [14], in test [15], in [16] and in test [17] was inactive. Moreover, the molecule was classed as inactive in test [18]. Further, the AC50 in test [20] was 65.9 µM (active).
